Here are results for three molecules from PubChem BioAssay.

Assay [1] can be described thus: P. berghei load reduction in hepatocytes – cell-based, HepG2, luciferase luminescence, HepG2 viability, primary screen (AID 624349; in the data active = parasite load remaining mostly below about 12%, no sharp cut-off; inactive = mostly above about 10%;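 also: 100% = mean of DMSO negative control wells on the same plate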). The conditions noted are these: P. berghei liver stage in HepG2, luciferase luminescence, concentration not given here; parasite load remaining: stronger effect = lower value; viability: measured here: HepG2 viability without parasites.
The nature of assay [2]: signal quenchers or enhancers, Cy5 substrate/SSB – biochemical, NIH Clinical Collection, E. coli SSB, artefact control for HCV NS3 helicase inhibitor project (AID 743268). The conditions noted are these: Cy5-oligo bound E. coli SSB, fluorescence interference.
Assay [3] has as its system Hepatitis C virus NS3 helicase. Briefly: blockers of NS3h binding to DNA – biochemical, fluorescence polarization, NIH Clinical Collection, primary screen (AID 743270). Conditions: NS3 helicase binding to Cy5-dT15 DNA, stronger effect = higher value, concentration not given here. (Polarisation of emitted light reports the rotation of a fluorescent probe.)
In assay [4] the target is Single-stranded DNA-binding protein (Escherichia coli (strain K12)) (UniProt P0AGE0). Briefly: SSB-ssDNA binding inhibitors – biochemical, fluorescence polarization, NIH Clinical Collection, counter-screen for HCV NS3 helicase inhibitor project (AID 743271; in the data active = inhibition above about 28%). The conditions noted are these: E. coli SSB-DNA binding, stronger effect = higher value, concentration not given here.
A short description of assay [5]: compounds distorting NS3 helicase fluorescence signal – biochemical, NIH Clinical Collection, artefact control for HCV NS3 helicase inhibitor project (AID 743272).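 Also: HCV NS3 helicase with a Cy5 labelled single stranded DNA probe.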 Conditions: fluorescence interference counterscreen, HCV NS3 helicase assay; stronger effect = lower value. On the technique in general: A counterscreen serves to expose hits that act by an unwanted route or on another target.

Assay [6] is described as follows: Wnt pathway potentiators raising nuclear beta-catenin – imaging, WNT3A-conditioned medium, mouse C2C12, NPC library, primary screen (AID 1117326; in the data active = nuclear beta-catenin stimulation mostly above about 4.2%, no sharp cut-off; inactive = mostly below about 10%). The conditions noted are these: stronger effect = higher value.
Assay [7] is described as follows: stimulators of insulin release from INS-1E, primary screen, cell-based, 5 mM glucose, NPC library (AID 1117329;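 active = compound raises insulin release from rat beta cells at 5 mM glucose, no numeric limit stated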). The conditions noted are these: rat INS-1E insulin secretion, at 10 µM, stronger effect = higher value.
Assay [8] can be described thus: growth inhibition of GSK3B-pretreated HCT116 cells – cell-based, CellTiter-Glo, 0.2 to 20 µM (AID 1117336;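 active = compounds lowering colon cancer cell viability after pretreatment blocking the GSK3B kinase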). Conditions: HCT116 viability after GSK3B inhibitor, at 20 µM, stronger effect = higher value.
A short description of assay [9]: inhibition of endothelial tube formation, primary screen, imaging, VEGF stimulated, CD31 staining, tube area, NPC library (AID 1117340;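 active = compound that reduces growth-factor-driven endothelial tube area in a mixed cell culture, no cutoff stated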). The conditions noted are these: VEGF-stimulated ADSC/ECFC co-culture, at 10 µM, stronger effect = higher value.
The nature of assay [10]: GLP1 release stimulators, primary, NCI-H716, NPC library (AID 1117341;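 active = compound raises GLP1 secretion from the human gut endocrine cells, with no numeric limit stated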). Conditions: NCI-H716 cells, at 10 µM, stronger effect = higher value.
Assay [11] in a line: HCT116 colon cancer cell growth inhibition, primary screen, CellTiter-Glo luminescence, NPC library (AID 1117342;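 active = compounds that lower survival of HCT116 colon cancer cells in the luminescence readout, no numeric limit stated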). The conditions noted are these: at 20 µM (top of the series). On the technique in general: Cellular ATP, detected with luciferase, serves as a proxy for viable cell number.
The nature of assay [12]: reduced SW480 viability measured with CellTiter-Glo, NPC library, primary (AID 1117343;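 active = compounds that lower viability of the colon cancer cells in the luminescence readout, with no numeric limit stated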). The conditions noted are these: CellTiter-Glo luminescence; at 20 µM (top of the series).
The nature of assay [13]: NPC library primary testing for decreased DLD-1 cell viability via CellTiter-Glo (AID 1117346;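 active = compounds that lower survival of DLD-1 colon cancer cells in the luminescence readout, no cutoff given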). Conditions: DLD-1 viability, CellTiter-Glo luminescence; at 20 µM (top of the series).
Assay [14] concerns the target 6-phosphogluconate dehydrogenase, decarboxylating (Homo sapiens) (UniProt P52209). Briefly: inhibition of human phosphogluconate dehydrogenase – biochemical, recombinant enzyme, NADPH absorbance, primary screen (AID 1159550;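 active = at least 20% inhibition of 6-phosphogluconate dehydrogenase activity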). Conditions: recombinant 6PGD, NADPH absorbance 341 nm; at 10 µM; stronger effect = higher value.
Assay [15] can be described thus: viability loss with induced miR-34 in A549 – imaging, A549 dox-inducible miR-34, nuclei and caspase counts, primary screen (AID 1347080;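 active = compounds whose cell count with miR-34 switched on is under 0.7 times the count with it off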). The conditions noted are these: A549 miR-34 inducible, Hoechst nuclei count, 48 h.
A short description of assay [16]: MELAS cybrid and Rieske KO viability enhancers – cell-based, MELAS cybrids, Rieske KO mouse fibroblasts, CellTiter-Glo, primary screen (AID 1508586;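 active = mean z-score across replicates of 1.96 or higher in either the MELAS or the Rieske mutant cell line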;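 also: z relative to plate mean and SD of compound and empty wells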). The conditions noted are these: low glucose.
For assay [17], the target named is NAD(+) hydrolase SARM1 (Homo sapiens) (UniProt Q6SZW1). Briefly: blocking NAD cleavage by SARM1 SAM-TIR – cell lysate, NAD-Glo luminescence (AID 1508614;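 active = compound whose remaining NAD level is above about 45 nM, limit read from the data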;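 also: higher remaining NAD means stronger inhibition of SARM1 NADase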). Conditions: SAM-TIR HEK293T lysate NADase, at 1 µM, stronger effect = higher value.
Assay [18] concerns the target Mitogen-activated protein kinase 7 (Homo sapiens) (UniProt Q13164). Briefly: Gal4-ERK5 driven luciferase induction – cell-based, HTS, primary screen (AID 1508626;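 active = luciferase signal above three times the same-plate solvent-only control wells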;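 also: luciferase driven by Gal4-ERK5 fusion binding five Gal4 sites before minimal TATA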). Conditions: HeLa Gal4-ERK5 transactivation, 18 h, at 5 µM, stronger effect = higher value.
Assay [19] has as its system F380Y. Briefly: BK channel mutant inhibitors and activators – cell-based, U2OS BacMam, thallium flux, beta subunits, selectivity assay, profiling panel (AID 1259406;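 active = thallium flux through the channel raised or lowered by more than 3 SD from vehicle-only wells, actives on both sides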;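 also: initial slope of Thallos dye fluorescence rise after thallium is added; log ratio against the mean of 0.3% DMSO vehicle wells on the same plate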). Conditions: U2OS BacMam BK variants, at 30 µM.
Where [20] appears, read: stronger effect = lower value, cell number ratio, induced over uninduced.
[21] abbreviates: measured here: relative caspase fold change +Dox/-Dox.
[22] abbreviates: measured here: total cells with miR-34 induction, stronger effect = lower value.
The mark [23] stands for this setting: measured here: total cells without miR-34 induction.
Where [24] appears, read: MELAS cybrid survival, CellTiter-Glo 48 h, stronger effect = higher value.
Where [25] appears, read: Rieske KO mouse fibroblast survival, CellTiter-Glo 72 h.

Several values for one entry are separate records, joined by “and”; a condition that tells them apart may be missing. Equal values may be shown once. A structure can be active in one record and inactive in another. Activity calls are given as the source filed them. Unless noted, no rule for the calls is given here.

Mitogen-activated protein kinase 7 (Homo sapiens), sequence (Q13164 whole entry, looked up, the tested form may be a part): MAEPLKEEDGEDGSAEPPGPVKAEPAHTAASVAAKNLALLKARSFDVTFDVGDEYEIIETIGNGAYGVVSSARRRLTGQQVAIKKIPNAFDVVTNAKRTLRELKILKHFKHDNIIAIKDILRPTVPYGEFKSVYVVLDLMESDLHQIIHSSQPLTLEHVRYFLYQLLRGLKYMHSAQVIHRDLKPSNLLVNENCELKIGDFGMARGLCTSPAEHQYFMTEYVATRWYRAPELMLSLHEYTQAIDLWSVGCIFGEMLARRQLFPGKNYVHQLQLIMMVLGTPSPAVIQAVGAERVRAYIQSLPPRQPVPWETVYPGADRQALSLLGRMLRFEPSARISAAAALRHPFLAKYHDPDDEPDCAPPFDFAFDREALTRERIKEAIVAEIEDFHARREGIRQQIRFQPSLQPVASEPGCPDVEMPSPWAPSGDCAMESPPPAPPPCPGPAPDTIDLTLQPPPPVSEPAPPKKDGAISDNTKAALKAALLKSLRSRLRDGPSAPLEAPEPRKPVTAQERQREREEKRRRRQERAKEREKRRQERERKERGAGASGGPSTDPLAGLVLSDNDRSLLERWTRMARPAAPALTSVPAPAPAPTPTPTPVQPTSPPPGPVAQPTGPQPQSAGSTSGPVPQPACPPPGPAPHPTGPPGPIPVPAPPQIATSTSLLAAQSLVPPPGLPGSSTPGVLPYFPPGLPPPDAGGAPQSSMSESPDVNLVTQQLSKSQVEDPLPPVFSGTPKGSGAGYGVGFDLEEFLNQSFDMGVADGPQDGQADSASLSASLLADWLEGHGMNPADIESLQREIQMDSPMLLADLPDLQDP
6-phosphogluconate dehydrogenase, decarboxylating (Homo sapiens), sequence (P52209 whole entry, looked up): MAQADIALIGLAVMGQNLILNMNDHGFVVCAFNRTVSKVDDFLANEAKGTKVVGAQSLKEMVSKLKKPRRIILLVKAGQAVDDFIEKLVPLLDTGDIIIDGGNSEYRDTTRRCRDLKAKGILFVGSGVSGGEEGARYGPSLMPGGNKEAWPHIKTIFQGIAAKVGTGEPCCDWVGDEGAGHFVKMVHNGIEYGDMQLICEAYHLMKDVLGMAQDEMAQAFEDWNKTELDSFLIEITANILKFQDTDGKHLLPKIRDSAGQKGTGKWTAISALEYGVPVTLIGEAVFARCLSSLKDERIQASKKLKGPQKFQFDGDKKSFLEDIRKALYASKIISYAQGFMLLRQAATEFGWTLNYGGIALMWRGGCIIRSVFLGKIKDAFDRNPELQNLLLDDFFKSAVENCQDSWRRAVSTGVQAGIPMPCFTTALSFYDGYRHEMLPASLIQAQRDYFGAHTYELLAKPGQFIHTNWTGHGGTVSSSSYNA
NAD(+) hydrolase SARM1 (Homo sapiens), sequence (Q6SZW1 whole entry, looked up, the tested form may be a part): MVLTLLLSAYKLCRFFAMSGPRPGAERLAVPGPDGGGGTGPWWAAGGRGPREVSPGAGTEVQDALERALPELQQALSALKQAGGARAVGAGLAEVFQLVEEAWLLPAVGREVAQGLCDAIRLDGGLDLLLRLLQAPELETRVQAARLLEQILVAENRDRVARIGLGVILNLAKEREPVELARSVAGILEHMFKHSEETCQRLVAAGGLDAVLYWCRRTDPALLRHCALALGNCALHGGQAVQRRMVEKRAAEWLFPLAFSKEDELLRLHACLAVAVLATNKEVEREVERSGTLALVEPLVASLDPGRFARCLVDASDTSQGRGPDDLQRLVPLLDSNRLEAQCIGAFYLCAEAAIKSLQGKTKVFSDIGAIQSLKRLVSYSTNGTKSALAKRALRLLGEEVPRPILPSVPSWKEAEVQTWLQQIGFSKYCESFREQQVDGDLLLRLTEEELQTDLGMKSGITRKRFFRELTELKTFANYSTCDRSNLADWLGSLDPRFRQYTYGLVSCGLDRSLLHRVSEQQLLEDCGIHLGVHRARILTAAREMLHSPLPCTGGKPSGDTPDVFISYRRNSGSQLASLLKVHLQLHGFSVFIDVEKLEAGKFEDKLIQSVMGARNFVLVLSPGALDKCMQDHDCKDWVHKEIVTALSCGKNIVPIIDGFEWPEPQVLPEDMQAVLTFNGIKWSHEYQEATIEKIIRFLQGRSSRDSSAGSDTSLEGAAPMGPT

Regarding `CN(C)CC/C=C1\c2ccccc2COc2ccccc21`, in assay [1], the parasite load remaining is 66.1% (inactive) and 36% (inactive) and 100% (inactive). Also, in [1], the viability was 121% and 46.9% and 88.3%. Also, the results for the fluorescence ratio in assay [2] and in assay [5] were 0.98 (inactive) and 0.9 (inactive), respectively. Also, the inhibition in assay [3] was -1.36% (inactive); in assay [4], 4.1% (inactive); in assay [14], 2.99% (inactive). The nuclear beta-catenin stimulation in [6] (at 10 µM) was -0.4% (inactive); in assay [6] (stimulation, at 2 µM), 0.3%. In assay [7], the insulin secretion stimulation is -0.9% (inactive). Moreover, the viability decrease in [8] is -44.3% (inactive). Also, the tube area decrease in assay [9] is -0.9% (inactive). For the same molecule, the GLP1 secretion stimulation in [10] is 5.2% (inactive). The inhibition of viability in assay [11] is 12% (inactive). For the same molecule, the viability decrease (inhibition) in [12] was 54.8% (active); in [13] it was -3.7% (inactive). For the same molecule, the fold change in [15] (setting [20]) was 0.953 (inactive) and 0.908 (inactive) and 0.946 (inactive); in assay [15] (setting [21]), 1.39 and 2.7 and 1.08. For the same molecule, the cell count was 9160 and 8980 and 8750 in [15] (setting [22]); 9610 and 9880 and 9250 in [15] (setting [23]). For the same molecule, the values for the z-score in [16] (setting [24]) and in assay [16] (setting [25]) were 0.295 (inactive) and 0.581, respectively. Moreover, the remaining NAD in assay [17] was 10 nM (inactive). In addition, in [18], the luciferase signal is 96 AU (inactive). Besides, the log fold change Tl+ flux in assay [19] was 0.0501 (inactive).

With `CC(C)Oc1ccc2c(=O)c(-c3ccccc3)coc2c1`, the parasite load remaining in assay [1] is 170% (inactive). Also, in [1], the viability is 63.7%. Further, the values for the fluorescence ratio in [2] and in assay [5] were 1.05 (inactive) and 1.04 (inactive), respectively. For the same molecule, the inhibition in assay [3] is 3.56% (inactive); in [4] it was 5.29% (inactive); in assay [14], 8.55% (inactive). Moreover, the nuclear beta-catenin stimulation in assay [6] (at 10 µM) was 1.8% (inactive) and 1% (inactive); in [6] (stimulation, at 2 µM), -1.4% and 0.1%. Besides, the insulin secretion stimulation in [7] is 1.75% (inactive) and -0.3% (inactive). In addition, the viability decrease in assay [8] was 45.8% (inactive) and -14.2% (inactive). The tube area decrease in assay [9] was -10.2% (inactive) and -25.5% (inactive). The GLP1 secretion stimulation in [10] is -2.3% (inactive) and -2.1% (inactive). Moreover, the inhibition of viability in [11] was 75.7% (active) and 54.6% (active). Moreover, the viability decrease (inhibition) in assay [12] was 58.3% (active) and 71% (active); in [13] it was 38.2% (inactive) and 30.5% (inactive). Moreover, the fold change in assay [15] (setting [20]) was 0.928 (inactive) and 0.917 (inactive); in [15] (setting [21]), 1.09 and 1.31. Besides, the cell count is 8700 and 8850 in [15] (setting [22]); 9370 and 9660 in assay [15] (setting [23]). For the same molecule, the z-score in assay [16] (setting [24]) is -0.279 (inactive) and 1.99 (active); in assay [16] (setting [25]), 0.976 and 0.611. For the same molecule, in assay [17], the remaining NAD is 10 nM (inactive). Moreover, in assay [18], the luciferase signal is 56 AU (inactive). The log fold change Tl+ flux in assay [19] was -0.0497 (inactive).

Consider `Cc1ccc(O)c([C@H](CCN(C(C)C)C(C)C)c2ccccc2)c1`, for which the parasite load remaining in assay [1] was 63.7% (inactive). Besides, in assay [1], the viability amounted to 67.2%. Further, the fluorescence ratio was 1 (inactive) in assay [2] and 0.97 (inactive) in assay [5]. For the same molecule, the inhibition was -4.36% (inactive) in assay [3], 1.44% (inactive) in assay [4] and -2.71% (inactive) in [14]. In addition, the nuclear beta-catenin stimulation in assay [6] (at 10 µM) was 0.8% (inactive); in [6] (stimulation, at 2 µM) it was 3.5%. In addition, the insulin secretion stimulation in assay [7] is 30.8% (active). Moreover, the viability decrease in [8] was 35.6% (inactive). Further, the tube area decrease in [9] was -14% (inactive). Moreover, in assay [10], the GLP1 secretion stimulation was 8.3% (inactive). Besides, the inhibition of viability in assay [11] was 44.4% (inactive). Moreover, the viability decrease (inhibition) in assay [12] was 69.7% (active); in assay [13], -2.4% (inactive). For the same molecule, the figures for the z-score in assay [16] (setting [24]) and in [16] (setting [25]) were -0.175 (inactive) and 0.484, respectively. Further, the luciferase signal in assay [18] is 64 AU (inactive). Besides, the log fold change Tl+ flux in [19] was 0.149 (active).

One may read the viability as a read-out of living cells in per cent, often relative to untreated cells. As usually defined, the inhibition is the relative decrease from the control value, in per cent.
